The text below walks through data of PubChem BioAssay.

The nature of this experiment: probe aNOTCH2 binding on compound microarray – biochemical, small-molecule microarray, 635/667 nm fluorescence, primary screen (AID 1121).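 Note: score merges feature fluorescence read at 667 nm with its signal to noise.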 The note with it: higher = more signal.
`COC(=O)[C@@]1(Cc2ccc(OC)cc2)[C@@H]2[C@@H](CC(=O)[C@H]2CC(=O)C(=O)N(C)C)CN1C(=O)c1ccccc1`: the composite z-score came to 0.732.
`COC(=O)C(CC#Cc1ccc2c(c1)[C@]1(C(=O)N2)[C@H](C(=O)N2CCCCCCC2)[C@H]2C(=O)O[C@H](c3ccccc3)[C@H](c3ccccc3)N2[C@@H]1c1ccc(OCCO)cc1)C(=O)OC` returned a composite z-score of 1.19.
Regarding `COc1ccc(CCNC(=O)[C@@]2(c3ccc([N+](=O)[O-])cc3)CC(=O)N(C3CCCCC3)[C@@H]2c2ccc(CO)cc2I)cc1`, the composite z-score turned out to be 0.0254.
Turning to `COc1c(C)cc(-c2cc3c(c(CCc4ccccc4)n2)[Si](C(C)C)(C(C)C)O[C@H]3c2ccccc2)cc1C`, the composite z-score is -0.14.
With `CCCCC(=C=CC[C@@H](O)c1ccccc1OCCO)C[C@@H](O)c1ccccn1` the figure was -0.197.
The value for `[N-]=[N+]=NCc1ccccc1C[C@]1(C(=O)N2CCCCC2)COC(c2ccc(OCCCO)cc2)=N1` was -0.242; that for `COc1cccc(C)c1NC(=O)O[C@H]1[C@H](OC(=O)Nc2ccccc2-c2ccccc2)[C@@H](OC(=O)Nc2ccccc2-c2ccccc2)[C@@H](OC)O[C@@H]1CO` was 0.0151; that for `O=C1C2C=CC(C(O)c3ccccn3)N(Nc3ccc([N+](=O)[O-])cc3)C2C(=O)N1c1ccccc1` (stereo unspecified) was 0.0215.
The value for `CCOC(=O)C1=C[C@@H](C(C)(C)C)N(S(=O)(=O)c2ccc(C)cc2)[C@H]1c1ccc(OC)cc1` was -0.0956; that for `O=C1NC(=O)C2C1C=CC(C(O)C(c1ccccc1)c1ccccc1)N2Nc1ccccn1` (stereo unspecified) was 0.256; that for `CCCCCCc1nc(-c2ccc(OC)nc2)c(C)c2c1[Si](C(C)C)(C(C)C)OC2` was -0.12.
